40 molecules from the supplement of paper PMC13380429 can be followed below.

The subject of one assay is Vero E6 infected with SARS-CoV-2. The experiment in a line: morphology score (similarity to uninfected cells); higher = more like uninfected cells. To be noted: 24 h.
In turn, `Cc1nc(Nc2ccc(F)cc2)nc(N2CCc3ccccc3C2C)c1C` (stereo unspecified) [revaprazan] (10 µM) gave a morphology score of 0.59.
For `Oc1ccc(C2CNCCc3c2cc(O)c(O)c3Cl)cc1` (stereo unspecified) [fenoldopam] (10 µM), the morphology score is 0.226.
The molecule `Fc1ccccc1CNCc1ccc(-c2ccnc3[nH]ccc23)cc1` (10 µM) had a morphology score of -0.0487.
Same read-out and setting: with `C/C(=C\C(N)C(=O)O)CP(=O)(O)O` (stereo unspecified) (10 µM) the figure was 0.064; with `CC1=NN(c2ccccc2)C(=O)C1` [edaravone] (10 µM), 0.127.
The same measure, in the same setting: with `CN1CCN(C2CCN(C(=O)Nc3cc(Oc4ccc(NC(=O)C5(C(=O)Nc6ccc(F)cc6)CC5)c(F)c4)ccn3)CC2)CC1` [golvatinib] (0.833333 µM) the figure was 0.0621; with `CNC(=O)c1c(I)c(C(=O)NCC(=O)Nc2c(I)c(C(=O)O)c(I)c(C(=O)NCCO)c2I)c(I)c(N(C)C(C)=O)c1I` [ioxaglic-acid] (10 µM), 0.0564.
The same measure, in the same setting: with `CC(NC(=O)c1ccccc1/N=C/c1c(O)ccc2ccccc12)c1ccccc1` (stereo unspecified) [sirtinol] (10 µM) the figure was 0.0701; with `CC(=O)O[C@]1(C(C)=O)CC[C@H]2[C@@H]3CCC4=CC(=O)CCC4=C3[C@@H](c3ccc(N(C)C)cc3)C[C@@]21C` [Ulipristal acetate] (10 µM), 0.286.
`CC(ONC(=O)c1cc(C(F)(F)F)cc(C(F)(F)F)c1)C(=O)Nc1ccc(Cl)cc1` (stereo unspecified) (10 µM) displayed a morphology score of 0.227.
As to `CCCC(=O)Nc1ncnc2c1ncn2[C@@H]1O[C@@H]2COP(=O)(O)O[C@H]2[C@H]1OC(=O)CCC` [bucladesine] (10 µM), the morphology score was determined as 0.0459.
Regarding `O=C(NOCC1CC1)c1ccc(F)c(F)c1Nc1ccc(I)cc1Cl` (10 µM), the morphology score was 0.0812.
The same measure, in the same setting: with `c1cnc2c([O][Ga]([O]c3cccc4cccnc34)[O]c3cccc4cccnc34)cccc2c1` [gallium-triquinolin-8-olate] (10 µM) the figure was 0.775.
The same measure, in the same setting: with `O=C(CCCN1CCC(O)(c2ccc(Cl)cc2)CC1)c1ccc(F)cc1` [haloperidol] (10 µM) the figure was -0.0179.
The same measure, in the same setting: with `Cn1cc(C2=C(c3cn(CCCSC(=N)N)c4ccccc34)C(=O)NC2=O)c2ccccc21` [bisindolylmaleimide-IX] (0.833333 µM) the figure was 0.0892; with `N#Cc1ccc(N(Cc2ccc(Br)cc2)n2cnnc2)cc1` (10 µM), 0.208.
In turn, `Oc1c(Cl)cc(Cl)c(Cl)c1Cc1c(O)c(Cl)cc(Cl)c1Cl` [hexachlorophene] (10 µM) yielded a morphology score of 0.167.
For `C[C@]12CCC(=O)C=C1C=C[C@@H]1[C@@H]2CC[C@@]2(C)[C@H]1CC[C@@]2(O)CCC(=O)O` [potassium-canrenoate] (10 µM), the morphology score is -0.166.
The same measure, in the same setting: with `CN1C[C@H](C(=O)N[C@]2(C)O[C@@]3(O)[C@@H]4CCCN4C(=O)[C@H](Cc4ccccc4)N3C2=O)C[C@@H]2c3cccc4[nH]cc(c34)C[C@H]21` [dihydroergotamine] (10 µM) the figure was -0.0107; with `OCCCNc1ccccc1` [3-anilinopropan-1-ol] (10 µM), -0.164; with `C/C(=C\c1csc(C)n1)[C@@H]1C[C@@H]2O[C@]2(C)CCC[C@H](C)[C@H](O)[C@@H](C)C(=O)C(C)(C)[C@@H](O)CC(=O)O1` [epothilone-B] (0.833333 µM), 0.00236.
The same measure, in the same setting: with `CC(C)[C@H](CO)Nc1nc(Nc2ccc(C(=O)O)c(Cl)c2)c2ncn(C(C)C)c2n1` [purvalanol-B] (10 µM) the figure was -0.00736.
`CN(C)[C@@H]1C(O)=C(C(N)=O)C(=O)[C@@]2(O)C(O)=C3C(=O)c4c(O)ccc(Cl)c4[C@@](C)(O)[C@H]3C[C@@H]12` (10 µM) displayed a morphology score of 0.129.
As to `Oc1nc(-c2ccc(C(F)(F)F)cc2)nc2c1CSCC2` (0.833333 µM), the morphology score stood at 0.149.
Molecule `CC(C)(Oc1ccc(CCNC(=O)c2ccc(Cl)cc2)cc1)C(=O)O` [bezafibrate] (10 µM) had a morphology score of 0.0236.
Still for that read-out and setting: with `OCCNCCCOc1cccc(Cl)c1Cl` (0.833333 µM) the figure was 0.093.

A further assay has the same test system. The experiment in a line: SARS-CoV-2 infection rate relative to infected DMSO; higher = more infection, active = 60 or less. To be noted: 24 h.
For `CCOc1cc(N)c(Cl)cc1C(=O)NCC1CN(Cc2ccc(F)cc2)CCO1` (stereo unspecified) [mosapride] (10 µM), the SARS-CoV-2 infection rate is 89.5% (inactive).
On the same count and under the same terms, with `Cc1ccc(C(=O)c2ccc(CC(=O)O)n2C)cc1` [tolmetin] (10 µM) the figure was 106% (inactive); with `O=c1[nH]c(=O)n([C@H]2C[C@H](O)[C@@H](CO)O2)cc1/C=C/Br` [brivudine] (10 µM), 108% (inactive).
Regarding `CN(C)Cc1ccc(-c2nc3cccc4c3n2CCNC4=O)cc1` (10 µM), the SARS-CoV-2 infection rate is 97.5% (inactive).
`CN1C2C=C(c3sccc3Br)CC1CC2` (stereo unspecified) (10 µM): the SARS-CoV-2 infection rate was 69.5% (inactive).
With `O=S(=O)(/N=C/c1c(O)ccc2ccccc12)c1cccs1` (10 µM), the SARS-CoV-2 infection rate was 98.5% (inactive).
Same read-out and setting: with `CSc1ccc(C(=O)N[C@@H]2CCCC[C@@H]2NC(=O)CNC(=O)c2cc(C(F)(F)F)ccc2NC(=O)NC(C)C)cc1` (10 µM) the figure was 93.5% (inactive).
On the same count and under the same terms, with `CN(CCOc1ccc(-c2ccc3c(c2)OCO3)cc1C(C)(C)C)CC(=O)O` (10 µM) the figure was 102% (inactive); with `C#CCN(C)Cc1ccccc1` [pargyline] (10 µM), 108% (inactive); with `CC1(C)OC(=O)NC1=O` [dimethadione] (10 µM), 102% (inactive).
Still for that read-out and setting: with `CCCC(=O)O[C@]1(C(=O)COC(C)=O)CC[C@H]2[C@@H]3C[C@H](F)C4=CC(=O)C=C[C@]4(C)[C@@]3(F)[C@@H](O)C[C@@]21C` [difluprednate] (10 µM) the figure was 100% (inactive); with `O=C(O)c1cc(=O)c2ccccc2[nH]1` [kynurenic-acid] (10 µM), 97% (inactive); with `CCN1CCN(c2ccc(C(C)(C)NC(=O)c3cc4[nH]c5ccccc5c(=O)c4cc3F)cn2)CC1` (10 µM), 55% (active).
For the molecule `O=C1Nc2ccccc2C2(CCN(CCc3ccc(C(F)(F)F)cc3)CC2)O1` (10 µM), the SARS-CoV-2 infection rate was 106% (inactive).
The same measure, in the same setting: with `Cc1nc(Nc2ccc(F)cc2)nc(N2CCc3ccccc3C2C)c1C` (stereo unspecified) [revaprazan] (10 µM) the figure was 42.5% (active); with `Oc1ccc(C2CNCCc3c2cc(O)c(O)c3Cl)cc1` (stereo unspecified) [fenoldopam] (10 µM), 95% (inactive).
With `Fc1ccccc1CNCc1ccc(-c2ccnc3[nH]ccc23)cc1` (10 µM), the SARS-CoV-2 infection rate was 116% (inactive).
`C/C(=C\C(N)C(=O)O)CP(=O)(O)O` (stereo unspecified) (10 µM): the SARS-CoV-2 infection rate is 110% (inactive).
Consider `CC1=NN(c2ccccc2)C(=O)C1` [edaravone] (10 µM), for which the SARS-CoV-2 infection rate was 101% (inactive).
The same measure, in the same setting: with `CN1CCN(C2CCN(C(=O)Nc3cc(Oc4ccc(NC(=O)C5(C(=O)Nc6ccc(F)cc6)CC5)c(F)c4)ccn3)CC2)CC1` [golvatinib] (0.833333 µM) the figure was 104% (inactive).
On the same count and under the same terms, with `CNC(=O)c1c(I)c(C(=O)NCC(=O)Nc2c(I)c(C(=O)O)c(I)c(C(=O)NCCO)c2I)c(I)c(N(C)C(C)=O)c1I` [ioxaglic-acid] (10 µM) the figure was 104% (inactive); with `CC(NC(=O)c1ccccc1/N=C/c1c(O)ccc2ccccc12)c1ccccc1` (stereo unspecified) [sirtinol] (10 µM), 99% (inactive); with `CC(=O)O[C@]1(C(C)=O)CC[C@H]2[C@@H]3CCC4=CC(=O)CCC4=C3[C@@H](c3ccc(N(C)C)cc3)C[C@@]21C` [Ulipristal acetate] (10 µM), 104% (inactive).
Same read-out and setting: with `CC(ONC(=O)c1cc(C(F)(F)F)cc(C(F)(F)F)c1)C(=O)Nc1ccc(Cl)cc1` (stereo unspecified) (10 µM) the figure was 89.5% (inactive); with `CCCC(=O)Nc1ncnc2c1ncn2[C@@H]1O[C@@H]2COP(=O)(O)O[C@H]2[C@H]1OC(=O)CCC` [bucladesine] (10 µM), 104% (inactive).
With `O=C(NOCC1CC1)c1ccc(F)c(F)c1Nc1ccc(I)cc1Cl` (10 µM), the SARS-CoV-2 infection rate was 100% (inactive).
As for `c1cnc2c([O][Ga]([O]c3cccc4cccnc34)[O]c3cccc4cccnc34)cccc2c1` [gallium-triquinolin-8-olate] (10 µM), the SARS-CoV-2 infection rate was 16.5% (active).
Still for that read-out and setting: with `O=C(CCCN1CCC(O)(c2ccc(Cl)cc2)CC1)c1ccc(F)cc1` [haloperidol] (10 µM) the figure was 114% (inactive).
On the same count and under the same terms, with `Cn1cc(C2=C(c3cn(CCCSC(=N)N)c4ccccc34)C(=O)NC2=O)c2ccccc21` [bisindolylmaleimide-IX] (0.833333 µM) the figure was 91% (inactive); with `N#Cc1ccc(N(Cc2ccc(Br)cc2)n2cnnc2)cc1` (10 µM), 102% (inactive).
Same read-out and setting: with `Oc1c(Cl)cc(Cl)c(Cl)c1Cc1c(O)c(Cl)cc(Cl)c1Cl` [hexachlorophene] (10 µM) the figure was 83.5% (inactive).
Take `C[C@]12CCC(=O)C=C1C=C[C@@H]1[C@@H]2CC[C@@]2(C)[C@H]1CC[C@@]2(O)CCC(=O)O` [potassium-canrenoate] (10 µM): the SARS-CoV-2 infection rate is 114% (inactive).
Regarding `CN1C[C@H](C(=O)N[C@]2(C)O[C@@]3(O)[C@@H]4CCCN4C(=O)[C@H](Cc4ccccc4)N3C2=O)C[C@@H]2c3cccc4[nH]cc(c34)C[C@H]21` [dihydroergotamine] (10 µM), the SARS-CoV-2 infection rate was 104% (inactive).
The same measure, in the same setting: with `OCCCNc1ccccc1` [3-anilinopropan-1-ol] (10 µM) the figure was 110% (inactive); with `C/C(=C\c1csc(C)n1)[C@@H]1C[C@@H]2O[C@]2(C)CCC[C@H](C)[C@H](O)[C@@H](C)C(=O)C(C)(C)[C@@H](O)CC(=O)O1` [epothilone-B] (0.833333 µM), 115% (inactive); with `CC(C)[C@H](CO)Nc1nc(Nc2ccc(C(=O)O)c(Cl)c2)c2ncn(C(C)C)c2n1` [purvalanol-B] (10 µM), 101% (inactive).
Consider `CN(C)[C@@H]1C(O)=C(C(N)=O)C(=O)[C@@]2(O)C(O)=C3C(=O)c4c(O)ccc(Cl)c4[C@@](C)(O)[C@H]3C[C@@H]12` (10 µM), for which the SARS-CoV-2 infection rate was 102% (inactive).
Still for that read-out and setting: with `Oc1nc(-c2ccc(C(F)(F)F)cc2)nc2c1CSCC2` (0.833333 µM) the figure was 94% (inactive).
The same measure, in the same setting: with `CC(C)(Oc1ccc(CCNC(=O)c2ccc(Cl)cc2)cc1)C(=O)O` [bezafibrate] (10 µM) the figure was 104% (inactive).
With `OCCNCCCOc1cccc(Cl)c1Cl` (0.833333 µM), the SARS-CoV-2 infection rate is 112% (inactive).
